# In all, about 2,400 compounds went through this assay and about 20 (0.8%) were called active. For the sample, actives were picked, then their nearest neighbours and some compounds at random. Values without a mark were called inactive.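 How the source made its calls: active means AC50 no more than ten times the highest tested concentration, or full inhibition at every dose giving a flat fit (cut at about 30 µM in these data); inconclusive means flat fit with activity between 30% and 70%, or poor-quality invalid fit; inactive means AC50 more than ten times the top tested dose.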
# Experiment: inhibitors of ADP-Glo detection reagents, dose response, artefact control for GSK-3a inhibitor project, biochemical, luminescence, cell-free, homogeneous (AID 463205);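 further: kinase-free counter-screen against the ADP-Glo detection reagents only; potency is for inhibitors that reduce the luminescence signal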
# Conditions: 5 uM ADP
row,SMILES,AC50
1,Cc1sc2ncnc(NCCCN3CCCC3=O)c2c1C,> 30 µM
2,COc1ccc(S(=O)(=O)Nc2c(C(=O)O)[nH]c3ccc(OC)cc23)cc1,> 30 µM
3,CCOC(=O)/C(C#N)=C/c1cn(CCC(=O)O)nc1-c1cccc(Br)c1,> 30 µM
4,CCCCN(CC)C(=O)c1oc2ccc(S(=O)(=O)N3CCCC3)cc2c1C,> 30 µM
5,O=C(CSc1ccccc1)Nc1ccc2c(c1)C(=O)NC2=O,> 30 µM
6,c1cncc(-c2nc(NCC3COc4ccccc4O3)c3ccccc3n2)c1 (centres undefined),> 30 µM
7,CC1=C(C(=O)OCc2ccccc2)C(c2cccc(Br)c2)NC(=O)N1 (centres undefined),> 30 µM
8,Cn1c(=O)c2[nH]c(N3CCOCC3)nc2n(-c2ccccc2)c1=O,> 30 µM
9,COc1cc(/C=N/NC(=O)c2ccoc2C)ccc1O,> 30 µM
10,COc1cccc(/C=N/n2nnnc2N)c1OCC#N,> 30 µM
11,O=C(Nc1cccc(Cl)c1N1CCOCC1)c1ccc(Br)o1,> 30 µM
12,COc1c2ccccc2nc2ccccc12,> 30 µM
13,CCCC1=C(C(=O)OCC)C(c2ccc(N(C)C)cc2)n2ncnc2N1 (centres undefined),> 30 µM
14,COC(=O)C1(C#N)C(c2ccccc2)C1(C(=O)OC)C(=O)OC (centres undefined),> 30 µM
15,Cc1cc(=O)[nH]c2cc(O)ccc12,> 30 µM
16,COc1cccc(-c2nc(-c3ccccc3)[nH]c(=O)c2C#N)c1,> 30 µM
17,COC1(OC)N=C(N)C2(C#N)C(c3ccc4c(c3)OCO4)C12C#N (centres undefined),> 30 µM
18,CCCCc1ccc(NC(=O)N[C@H](C(=O)O)C(C)CC)cc1 (some centres undefined),> 30 µM
19,CCN1CCN(c2nc(Nc3cccc(F)c3)nc(N)c2[N+](=O)[O-])CC1,> 30 µM
20,COc1cccc(/C=c2\s/c(=C\C(=O)C(C)(C)C)[nH]c2=O)c1,> 30 µM

row,SMILES,AC50
1,CCOc1ccc(Nc2nc(N(C)c3ccccc3)nc(N)c2[N+](=O)[O-])cc1,> 30 µM
2,COc1cc(/C=N/NC(=O)c2cccc(C(=O)N/N=C/c3ccc(O)c(OC)c3)n2)ccc1O,> 30 µM
3,COc1ccc(C(=O)c2ccccc2Cl)cc1,> 30 µM
4,COc1ccc(Cl)cc1Nc1nc(N)c2ccccc2n1,> 30 µM
5,CCNc1cc(N2CCCC2)ccc1[N+](=O)[O-],> 30 µM
6,CCCOc1ccc(-c2nnc(N)s2)cc1,> 30 µM
7,CCOC(=O)c1nnn(-c2ccc(OC)cc2)c1N,> 30 µM
8,CC(=O)c1sc(NC(=O)CN2C(=O)NC3(CCCC3)C2=O)nc1-c1ccccc1,> 30 µM
9,COc1ccc(/C=C2\Oc3cc(OCC(=O)N4CC(O)C[C@H]4C(=O)O)ccc3C2=O)cc1OC (some centres undefined),> 30 µM
10,Cc1ccc(-c2cn3cccnc3n2)cc1NC(=O)c1cccs1,> 30 µM
11,COCc1c(C(=O)N/N=C\c2cccnc2)nnn1-c1nonc1N,> 30 µM
12,CN(c1nc2nonc2nc1NC1CC1)C1CCOC1 (centres undefined),> 30 µM
13,Cc1ccnc(NC(=O)Cn2c(=O)oc3cc(S(=O)(=O)N4CCCC4)ccc32)c1,> 30 µM
14,C(=N\Nc1ncnc2sc3c(c12)CCC3)/c1ccncc1,> 30 µM
15,CCOC(=O)c1sc(NC(=O)C2CC2)cc1C,> 30 µM
16,O=C(CSc1nnc(-c2ccncc2)s1)Nc1ccccc1,> 30 µM
17,C[n+]1cccc(C2C(C#N)=C(N)Oc3c2ccc2ccccc32)c1 (centres undefined),> 30 µM
18,OCc1cn(-c2ccccc2)nn1,> 30 µM
19,CCOC(=O)c1sc(NC(=O)C2CC2)nc1C,> 30 µM
20,CCc1c(C)c(C#N)c2nc3ccccc3n2c1NCC1CCCO1 (centres undefined),> 30 µM

row,SMILES,AC50
1,CC(=O)c1sc(NC(=O)CN2C(=O)C3CCCCC3C2=O)nc1-c1ccccc1 (centres undefined),> 30 µM
2,Cc1ccc(NC(=O)CSCc2nc3c(nnn3Cc3ccc(F)cc3)c(=O)[nH]2)c(C)c1,> 30 µM
3,CCN(CC)C(=O)c1oc2ccc(S(=O)(=O)N3CCCCCC3)cc2c1C,> 30 µM
4,Cc1occc1C(=O)N/N=C/c1ccc(N(C)C)cc1,28.1 µM (active)
5,CCC/C(=N/NC(=O)c1nnn(-c2nonc2N)c1CN1CCCCC1)c1ccccc1,> 30 µM
6,CC(C)OCCCNc1nc2c([nH]1)c(=O)n(C)c(=O)n2C,> 30 µM
7,Cc1cc(NC(=O)COC(=O)c2cc(S(=O)(=O)N3CCOCC3)ccc2N2CCCCC2)no1,> 30 µM
8,Cc1cccc(C(=O)O/N=C(\N)c2cccc([N+](=O)[O-])c2)c1,> 30 µM
9,Cc1ccc(C)c(N2CC(C(=O)Nc3nccs3)CC2=O)c1 (centres undefined),> 30 µM
10,C=CCNc1nc(N)c(C(=O)Nc2cc(C)on2)s1,> 30 µM
11,COc1ccc(C(=O)c2sc3nc(-c4ccc(OC)cc4)ccc3c2N)cc1,> 30 µM
12,Cc1ccc(-c2nc3n(n2)Cc2ccccc2-3)cc1,> 30 µM
13,O=C(Nc1cccc(O)c1)c1ccc([N+](=O)[O-])cc1Cl,> 30 µM
14,CC(C)(C)c1ccc(/C=C2\Oc3cc(O)ccc3C2=O)cc1,> 30 µM
15,COc1ccc(-c2nnc(SCC(=O)Nc3ccccc3OC)o2)cc1,> 30 µM
16,COc1ccc(NC(=O)Nc2ccc(F)cc2F)c(C)c1,> 30 µM
17,Cc1ccc2c(c1)COc1c3ccc(C(=O)N4CCOCC4)cc3nn1-2,> 30 µM
18,CC(=NCCCn1ccnc1)c1c(O)n(Cc2ccccc2)c(=O)[nH]c1=O,> 30 µM
19,COc1cccc(/C=N/n2cncn2)c1OCC#N,> 30 µM

# Source: PubChem BioAssay AID463205 (Broad Institute, 2010)
